# Experimental data published in PubChem BioAssay AID1117289 (Broad Institute, 2014).
# Measured potencies and affinities stand elsewhere. Results filed as inconclusive are left out. Values without a mark were called inactive. Calls of active or inactive are those of the source.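 Rule for the calls: active = inhibitor whose fitted half-maximal dose is at most twice the top tested dose in every run; inconclusive = runs disagree, poor fit, or flat fit inhibiting 30 to 70%; inactive = every run inactive, flat, rising or too weak.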
# Target: Endoplasmic reticulum aminopeptidase 2 (Homo sapiens) (UniProt Q6P179)
# Sequence (Q6P179 whole entry, looked up): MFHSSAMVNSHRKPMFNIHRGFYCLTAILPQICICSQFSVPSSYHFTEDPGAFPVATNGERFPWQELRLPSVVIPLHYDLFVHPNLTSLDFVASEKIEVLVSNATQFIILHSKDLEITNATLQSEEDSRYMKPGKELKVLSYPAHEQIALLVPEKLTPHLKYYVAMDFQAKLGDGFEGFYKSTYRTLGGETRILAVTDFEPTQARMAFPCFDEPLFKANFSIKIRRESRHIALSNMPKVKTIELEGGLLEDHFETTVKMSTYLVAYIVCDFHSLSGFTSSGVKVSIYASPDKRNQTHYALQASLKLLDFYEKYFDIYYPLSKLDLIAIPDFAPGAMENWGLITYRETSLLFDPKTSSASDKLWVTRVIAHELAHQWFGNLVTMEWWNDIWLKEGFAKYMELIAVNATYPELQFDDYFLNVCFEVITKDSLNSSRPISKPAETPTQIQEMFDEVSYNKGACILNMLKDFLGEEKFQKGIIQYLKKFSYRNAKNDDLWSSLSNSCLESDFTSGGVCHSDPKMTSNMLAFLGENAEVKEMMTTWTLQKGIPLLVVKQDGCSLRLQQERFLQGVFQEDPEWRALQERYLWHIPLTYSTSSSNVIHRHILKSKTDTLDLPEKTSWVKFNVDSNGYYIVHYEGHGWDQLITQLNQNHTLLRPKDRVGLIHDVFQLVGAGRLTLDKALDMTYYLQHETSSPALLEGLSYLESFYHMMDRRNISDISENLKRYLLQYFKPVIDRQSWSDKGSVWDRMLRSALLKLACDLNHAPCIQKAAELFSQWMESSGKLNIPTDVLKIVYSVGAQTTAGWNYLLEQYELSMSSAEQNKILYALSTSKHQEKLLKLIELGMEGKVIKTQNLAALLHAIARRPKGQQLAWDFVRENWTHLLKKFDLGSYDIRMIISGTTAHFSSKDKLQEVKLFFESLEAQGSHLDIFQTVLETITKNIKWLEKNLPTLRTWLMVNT
# Test: inhibition of ERAP2 Arg-AMC cleavage – biochemical, plate reader, dry powder, set 2, selectivity assay for selective ERAP1 modulator project, dose response (AID 1117289)
# Conditions: purified ERAP2, Arg-AMC hydrolysis fluorescence, 1 h; series mostly up to 50 µM; activity change, negative = inhibition: at the top concentration
Compound,"activity change, negative = inhibition",outcome
O=C(O)c1ccc(Cl)c(S(=O)(=O)Nc2cc(C(F)(F)F)ccc2N2CCCCC2)c1,-2.09%,–
COc1ccc(C(=O)Nc2cccc(C(F)(F)F)c2)cc1S(=O)(=O)O,30%,–
O=C(O)c1cccc(S(=O)(=O)Nc2cc(C(F)(F)F)ccc2N2CCCCC2)c1,19.5%,–
COc1ccc(C(=O)O)cc1S(=O)(=O)Nc1ccc(N2CCCCC2)cc1C(F)(F)F,21.9%,–
COc1ccc(C(=O)O)cc1S(=O)(=O)Nc1cc(C)ccc1N1CCCCC1,19.8%,–
COc1ccc(C(=O)O)cc1S(=O)(=O)Nc1cc(C(F)(F)F)ccc1N1CCOCC1,25%,–
Cc1ccc(S(=O)(=O)Nc2cc(C(F)(F)F)ccc2N2CCCCC2)cc1C(=O)O,-23.1%,–
COc1ccc(C(=O)O)cc1S(=O)(=O)Nc1cc(C(F)(F)F)ccc1N1CCCCC1,–,inactive
COc1ccc(C(=O)O)cc1S(=O)(=O)Nc1ccccc1N1CCCCC1,-9.84%,–
COc1ccc(C(=O)O)cc1S(=O)(=O)Nc1cc(C(F)(F)F)ccc1N(C)C,33.6%,–
COc1ccc(C(=O)O)cc1S(=O)(=O)N(C)c1cc(C(F)(F)F)ccc1N1CCCCC1,2.48%,–
COc1ccc(C(=O)O)cc1S(=O)(=O)Nc1cccc(N2CCCCC2)c1C(F)(F)F,27.3%,–
COc1ccc(C(=O)O)cc1S(=O)(=O)Nc1cc(F)ccc1N1CCCCC1,13.2%,–
COc1ccc(C(=O)O)cc1S(=O)(=O)Nc1cc(C(F)(F)F)ccc1N1CCN(C)CC1,-3.47%,–
COc1ccc(C2=NN(c3ccc(C(=O)O)cc3)C(c3ccc(OC)c(OC)c3)C2)cc1 (centres undefined),289% [at 6 µM],–
COc1ccc(C(=O)O)cc1S(=O)(=O)Nc1cc(C(F)(F)F)ccc1N1CCN(C(C)=O)CC1,31.4%,–
O=C(O)c1cc(F)cc(S(=O)(=O)Nc2cc(C(F)(F)F)ccc2N2CCCCC2)c1,-23.2%,–
COc1ccc(C(=O)O)cc1S(=O)(=O)N1CCN(c2ccc(C(F)(F)F)cc2N)CC1,25.1%,–
Cc1ccc(C(=O)O)cc1S(=O)(=O)Nc1cc(C(F)(F)F)ccc1N1CCCCC1,-10.5%,–
